Results filed as inconclusive are left out. A number with no mark means an inactive call. The call rests on the fitted dose curve; in most records, active means well fitted inhibition curve with a large enough effect; inconclusive means small, poorly fitted or top-dose-only effect, or effect the other way; inactive means flat fitted curve, though single readings scatter.
molecular target: ATP-dependent 6-phosphofructokinase (Trypanosoma brucei brucei) (UniProt O15648); experiment: qHTS Assay to Find Inhibitors of T. brucei phosphofructokinase: hit validation (AID 492961);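 further: luminescence reports ADP formed as PFK phosphorylates fructose-6-phosphate with ATP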; conditions: T. brucei PFK, ADP-Glo luminescence; series mostly up to 51.4 µM; activity change, negative = inhibition: at the top concentration
Sequence (O15648 whole entry, looked up): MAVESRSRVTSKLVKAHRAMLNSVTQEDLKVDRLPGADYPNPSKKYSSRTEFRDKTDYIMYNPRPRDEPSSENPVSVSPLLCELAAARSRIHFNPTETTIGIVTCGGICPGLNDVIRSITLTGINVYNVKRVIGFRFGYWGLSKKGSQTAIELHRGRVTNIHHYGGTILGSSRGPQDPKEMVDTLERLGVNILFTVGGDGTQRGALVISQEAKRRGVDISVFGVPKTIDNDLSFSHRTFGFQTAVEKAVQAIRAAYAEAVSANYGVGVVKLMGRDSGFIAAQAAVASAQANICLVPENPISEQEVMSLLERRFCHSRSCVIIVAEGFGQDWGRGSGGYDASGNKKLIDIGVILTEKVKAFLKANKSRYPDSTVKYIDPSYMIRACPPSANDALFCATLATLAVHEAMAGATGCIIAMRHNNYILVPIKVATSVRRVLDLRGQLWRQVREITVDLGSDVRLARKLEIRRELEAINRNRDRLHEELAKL
From the text: NIH Molecular Libraries Probe Production Network [MLPCN] NIH Chemical Genomics Center [NCGC] Grant: 1 R03 MH092153-01 PI Name: Malcolm Walkinshaw, University of Edinburgh NCGC Assay Overview: Various species of the protozoan family Trypanosomatidae are responsible for a range of serious human diseases in tropical and subtropical areas of the world. […] Many of the disorders caused by trypanosomatids are fatal if left untreated, but most currently used drugs are inefficient and toxic. […] Oxidative metabolism involving the mitochondrial tricarboxylic acid cycle and oxidative phosphorylation are repressed in these parasites, and recent RNA interference (RNAi) experiments have shown that even partial depletion of certain individual glycolytic enzymes can lead to the death of cultured parasites. One such glycolytic enzyme, phosphofructokinase (PFK), catalyzes the formation of fructose-1,6-bisphosphate (F1,6BP) and ADP from fructose-6-phosphate (F6P) and ATP, and in many metabolic circumstances makes an important contribution to the control of flux through the glycolytic pathway. As a specific glycolytic target, PFK is particularly attractive as it catalyzes the first irreversible step in glycolysis, and structural and kinetic studies have shown very substantial and essential differences from corresponding host enzymes, allowing for the discovery of parasite-selective inhibitors. The goal of this screen is to find small-molecule inhibitors of T. brucei PFK using a biochemical assay that measures PFK activity as a function of ADP production. A luminescence-based assay for T. brucei PFK activity has been developed which uses luciferase to detect production of ADP. Traditional luciferase-based nucleotide detection reagents rely on ATP production as a direct substrate for the luciferase reaction; however, PFK catalyzes the transfer of a phosphate from ATP to F6P, resulting in the net depletion of ATP. To directly measure the ADP product of the PFK reaction, we used the ADP-Glo detection kit (Promega), which utilizes two separate reactions to 1) deplete all remaining uncatalyzed ATP and 2) convert all remaining ADP to ATP, which is then detected through a traditional luciferase-coupled reaction. Compounds were screened as a concentration-titration series that ranged from 57 uM to 0.7 nM.
NCGC Assay Protocol Summary: Substrate buffer was dispensed into white, solid 1536-well plates at 3uL/well in 0.1M triethanolamine (TEA) buffer, pH 8.0, containing final concentrations of 5 mM MgCl2, 0.01% Tween20, 0.5 mM fructose-6-phosphate (F6P) and 0.1mM ATP. Then, 23 nL of compounds or DMSO were delivered to each well using a pin tool. One uL T. brucei PFK (0.1M TEA, 0.01% Tween20, 0.1% bovine serum albumin (BSA) and 1.25nM PFK, final concentrations) was then dispensed, and plates were incubated at room temperature for 45 min. The luminescent detection reagent, ADP-Glo (Promega), was then added in two steps: the first reagent, ADP-Glo (which converts remaining uncatalyzed ATP), was added at 2.5uL/well and incubated for ten minutes at room temperature, and the second component, Kinase Detection reagent (which converts ADP to ATP as a substrate for luciferase-based luminescence), was added immediately after at 5uL/well, followed by one final ten minute room temperature incubation. The plates were measured on a ViewLux plate reader for luminescent signal using a clear filter with a one second exposure. The %Activity was determined from the corrected luminescence values. As no specific T. brucei PFK inhibitors have been identified in the literature, 1x (1.25nM) and 0x PFK enzyme controls (untreated) were included to normalize %Activity of identified inhibitors; 0x enzyme values corresponded to 100%Activity (full inhibition), while 1x PFK enzyme values were used to normalize 0%Activity (no inhibition). Concentration-response curves were fitted to the signals arising from the resulting luminescence. […]

Row | SMILES | activity change, negative = inhibition
1 | C[C@@H](N)C(=O)O | 5.45%
2 | NNC(=O)CP(=O)(c1ccccc1)c1ccccc1 | 0%
3 | CCc1cccc(CC)c1NC(=O)CN(CC(=O)O)CC(=O)O | 10.2% [at 24.3 µM]
4 | CC(=O)Nc1ccccc1 | -2.92%
5 | C=CCNC(N)=S | 5.45%
6 | Cc1cc(OI)c(C(C)C)cc1-c1cc(C(C)C)c(OI)cc1C | -12%
7 | Nc1ncnc(Nc2ccccc2)n1 | -1.14%
8 | O=C1c2ccccc2C(=O)C1c1ccc(Br)cc1 | 3.15%
9 | O=C(CN1CCNCC1)NC1CCCCC1 | 0%
10 | CNCc1ccccc1 | -3.58%
11 | COc1ccc(C(=O)N2CCN(CC(=O)N3CCOCC3)CC2)cc1 | 0%
12 | CCc1nnc(NS(=O)(=O)c2ccc(N)cc2)s1 | 3.67%
13 | COc1ccccc1Oc1c(NS(=O)(=O)c2ccc(C(C)(C)C)cc2)nc(-c2ncccn2)nc1OCCO | 6.24%
14 | CCN(CC)CCc1nc(-c2ccccc2)no1 | -4.43% [at 24.3 µM]
15 | CCN(CC)C(=O)c1cccc(C)c1 | 0%
16 | CC(=O)N(CC(O)CO)c1c(I)c(C(=O)NCC(O)CO)c(I)c(C(=O)NCC(O)CO)c1I (stereo not given) | 2.96%
17 | CCN1CC(CCN2CCOCC2)C(c2ccccc2)(c2ccccc2)C1=O (stereo not given) | 2.21%
18 | CC(=O)N[C@@H](Cc1ccc(O)cc1)C(=O)O | -2.78%
19 | O=C(O)CCC(=O)O | 4.36%
20 | CC(=O)Nc1ccc(OCCOCCOc2ccc(NC(C)=O)cc2)cc1 | 7.68%

Row | SMILES | activity change, negative = inhibition
21 | CCCC(O)C(CC)CO (stereo not given) | -1.41%
22 | CCCOC(=O)c1ccc(N)cc1 | 0%
23 | CC(C)C[C@@H](N)C(=O)O | -1.56%
24 | Cc1ccc(S(=O)(=O)NC(=O)NC2CCCCCCC2)cc1 | -5.32%
25 | COC(=O)c1ccccc1C(=O)c1ccc(OCCN2CCCCC2)cc1 | 10.7%
26 | C[C@@H]1CCC[C@H](C)N1 | -3.15% [at 24.3 µM]
27 | CC1CC(OC(=O)c2ccccc2O)CC(C)(C)C1 (stereo not given) | 9.28%
28 | Cc1ccc(C(C)C)c(O)c1 | 1.73%
29 | CC(CSC(=O)c1ccccc1)C(=O)N1C[C@@H](Sc2ccccc2)C[C@H]1C(=O)O (stereo not given in full) | -14.5%
30 | CN/C(=C\[N+](=O)[O-])NCCSCc1csc(CN(C)C)n1 | -7.77% [at 24.3 µM]
31 | CCCCCCCCCCCCCCCCC(C(=O)O)C(O)(CC(=O)O)C(=O)O (stereo not given) | 3.37%
32 | CCCCCCCCCCOc1cc2c(=O)c(C(=O)OCC)c[nH]c2cc1OCC | 21.7%
33 | c1ccc2[nH]ccc2c1 | -2.83%
34 | CCCCCC(C)N (stereo not given) | 1.43%
35 | O=C(O)c1cc(=O)c2ccccc2o1 | 0.275%
36 | Nc1ccc(C(=O)Oc2ccccc2)c(O)c1 | 6.18%
37 | CC(C)CCCC(C)CCCC(C)CCCCC(C)CCCC(C)CCCC(C)C (stereo not given) | -0.459%
38 | Cc1c(NC(C)C)c(=O)n(-c2ccccc2)n1C | 17.3%
39 | CCOc1ccc(C(=O)OCCN(CC)CC)cc1 | -14.5%
40 | O=S1(=O)OC(c2ccc(O)cc2)(c2ccc(O)cc2)c2ccccc21 | -5.53%
